Screens deposited in PubChem by several laboratories.
Shown are actives, neighbours in structure and some others; about 3.2% of the full set was active somewhere.
Mcl1-Noxa inh = Mcl-1/Noxa interaction inhibition | actives 1.5% (n = 220,000) | Q07820 | inhibition, % at 21.7 µM | TR-FRET Mcl-1/Noxa peptide binding, 2 h;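 active = compounds that cut the protein-peptide binding signal by more than 50% relative to plate controls in a single-dose test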;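 note: His-tagged Mcl-1 with rhodamine Noxa BH3 peptide and terbium anti-His antibody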
Mcl1-Bid inh = disrupts binding of human Mcl-1 to Bid peptide | Q07820 | TR-FRET Mcl-1/Bid-Dy647 peptide binding, 1536-well | inhibition, % at 21.7 µM | actives 0.97% (n = 220,000);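 active = compounds that cut the binding signal by more than half at the single screening dose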;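 note: His-tagged Mcl-1 with europium anti-His antibody binding Bid BH3 peptide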
Bim-Mcl-1 = human Bim-Mcl-1 interaction inhibition; Q07820; Bead-based flow cytometry, Bim peptide-Mcl-1 binding; inhibition, % at 10 µM; actives 0.1% (n = 190,000); AID 1009; in the data active = inhibition above about 40%
p47phox inh = inhibitors of human p47phox binding | AID 1274 | actives 0.53% (n = 220,000) | p47phox/p22phox peptide binding, fluorescence polarization, 2 h | inhibition, % at 24.7 µM;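 active = inhibition above about 30%, limit read from the data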
Target sequence (P14598 whole entry, looked up): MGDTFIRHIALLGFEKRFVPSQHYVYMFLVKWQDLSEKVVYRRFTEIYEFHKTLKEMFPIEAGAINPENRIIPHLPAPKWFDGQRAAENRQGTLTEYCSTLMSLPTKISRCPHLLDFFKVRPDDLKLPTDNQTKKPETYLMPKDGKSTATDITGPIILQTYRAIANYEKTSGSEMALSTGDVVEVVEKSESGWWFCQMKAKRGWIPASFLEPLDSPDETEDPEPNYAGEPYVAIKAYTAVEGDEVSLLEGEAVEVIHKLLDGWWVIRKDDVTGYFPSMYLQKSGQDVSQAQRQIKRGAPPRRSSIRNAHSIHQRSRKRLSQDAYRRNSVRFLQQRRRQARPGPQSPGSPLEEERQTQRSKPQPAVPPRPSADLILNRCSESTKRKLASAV
14-3-3 Bad PPI = disrupts binding of bovine 14-3-3 zeta to phospho-Bad peptide; P63103; inhibition, % at 21.7 µM; TR-FRET 14-3-3zeta/Dy647-pBad peptide displacement, 1 h; actives 0.71% (n = 220,000);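 active = inhibition above about 70%, limit read from the data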
A number is an active result; i = inactive; nt = no result shown; [ ] = dose if it differs, or a comment.

SMILES	Mcl1-Noxa inh	Mcl1-Bid inh	Bim-Mcl-1	p47phox inh	14-3-3 Bad PPI
Cc1ccc(C)c(NC(=O)Cn2nc(-c3ccccc3)nc2-c2ccccc2)c1	i	56	i	i	i
CCCCC(=O)NC1(C(F)(F)F)NC(=O)N(Cc2ccccc2)C1=O (centres undefined)	i	i	i	i	i
Cc1c(N2C(=O)c3ccc4c5c(ccc(c35)C2=O)CC4)c(=O)n(-c2ccccc2)n1C	96	i	i	i	nt
CC(=O)NCc1cccc(CNC(C)=O)n1	i	i	i	i	i
CC(=O)N1CCN(c2ccc(Nc3ncnc4c3oc3ccccc34)cc2)CC1	68	i	i	i	i
Cc1ccc(Cl)c(OCCCCN(C)Cc2ccccc2)c1	i	52.5	i	i	76.9
CCN(CC)c1ccc(NC(=O)COC(=O)/C=C/c2nc3ccccc3s2)cc1	56	i	i	i	i
CCn1c(C)nc2cc(C(=O)N/N=C(\C)c3ccccc3O)ccc21	i	i	i	i	i
Nc1nc(Nc2cccc(F)c2)nc(N2CCOCC2)c1[N+](=O)[O-]	i	77	nt	i	i
CN(C)c1ccc(/C=C/c2ccc3ccccc3[n+]2C)cc1	i	i	i	i	i
O=C(C1CCCN(Cc2cccs2)C1)N1CCCCCC1 (centres undefined)	i	i	i	i	i
CCN(CC)c1ccc2cc(-c3nc4ccccc4[nH]3)c(=O)oc2c1	i	96	i	i	i
Cc1cc(C(=O)N/N=C/c2ccco2)n[nH]1	i	i	i	i	i
O=C(c1cc(-c2ccncc2)nc2ccc(Br)cc12)N1CCN(Cc2ccc3c(c2)OCO3)CC1	i	i	i	i	i
Cc1ccccc1SCC(=O)OCC(=O)Nc1ccc(N(C)C)cc1	61	i	i	i	i
Cc1c(CCOC(=O)C23CC4(C)CC(C)(CC(C)(C4)C2)C3)sc[n+]1CC(=O)c1ccccc1	i	i	i	33	i
CC1(C)Cc2c(c(-c3ccco3)nc3sc4c(NCCO)ncnc4c23)CO1	54.5	i	i	i	i
Cc1ccc(NC(=O)Cn2c(O)c(N=NC(=O)c3cc4ccccc4cc3O)c3ccccc32)cc1	99.1	80.2	i	57.6	82.2[fluorescence artefact?]
NC(=O)c1ccc[n+](CC(=O)c2ccc(F)cc2)c1	i	i	nt	i	i
CNC(=O)COC(=O)/C=C/c1nc2ccccc2s1	i	i	i	i	i
CCOC(=O)c1sc(NC(=O)CSc2nnc(-c3ccco3)n2CC)c(C(=O)OCC)c1C	64.3	i	i	i	i
O=C(N/N=C/c1cccn1-c1cccc(C(=O)O)c1)Nc1ccccc1	i	i	i	i	i
Cc1cc(Br)c(OCc2ccc(C(=O)N/N=C3\CC4CC=CC34)cc2)c(Br)c1 (centres undefined)	i	i	i	i	i
CC(C)(C)c1ccc(C(=O)Nc2ccc(NC(=O)C(=O)O)cc2)o1	i	i	i	i	i
COC(=O)/C=C1\SC(N2CCOCC2)=C(c2ccc(OC)cc2)C1=O	i	i	i	i	i
SMILES	Mcl1-Noxa inh	Mcl1-Bid inh	Bim-Mcl-1	p47phox inh	14-3-3 Bad PPI
O=C(Nc1ccc2nc(-c3ccccn3)[nH]c2c1)C1CCCCC1	i	i	i	40	i
CC(=O)c1ccc(NC(=O)CN(C)CC(=O)Nc2cccc(F)c2)cc1	i	i	i	i	90
CCN(C(=O)CN1CCN(S(=O)(=O)c2ccccc2C(F)(F)F)CC1)c1c(N)n(Cc2ccccc2)c(=O)[nH]c1=O	i	i	i	i	i
COc1ccc(NC(=O)c2ccccc2N(Cc2ccccc2)S(C)(=O)=O)cc1	83	i	i	i	i
COc1ccccc1CNC(=O)C1CC(c2c(Cl)cccc2Cl)=NO1 (centres undefined)	i	i	i	i	70
Cc1ccc(-c2cc(-c3ccccc3)c(C#N)c(N)n2)o1	64.6	i	i	i	i
Cc1ccc(NC(=O)Cn2nc(-c3ccccc3)nc2-c2ccccc2)c(C)c1	i	i	i	i	i
Cc1cc(C)c(C#N)c(N2CCN(Cc3ccccc3)CC2)n1	i	i	i	i	i
Cc1cc2ccccc2n2c(SCC(=O)NCc3cccs3)nnc12	67	i	i	i	i
Nn1c(SCc2nc3ccccn3c2Br)nnc1-c1cccnc1	i	i	i	57	i
O=C(CN1C(=O)/C(=C2\SC(=S)N(C3CCS(=O)(=O)C3)C2=O)c2ccccc21)Nc1ccccc1 (centres undefined)	121	99	i	69	81[fluorescence artefact?]
C=CCc1cc(Cl)ccc1OCCOCCNC(C)CC (centres undefined)	i	i	i	nt	i
Cc1ccc(OCCn2c(=O)n(C)c3ccccc32)cc1	i	i	i	i	i
CCN(CC)S(=O)(=O)c1ccc(N2CCOCC2)c(NC(=O)C23CC4CC(CC(Cl)(C4)C2)C3)c1	i	i	i	i	i
CCc1nnc(NC(=O)CCn2cnc3ccccc3c2=O)s1	i	i	i	i	i
Cc1cc(C)c(S(=O)(=O)/N=C2/C=C(Sc3ncn[nH]3)C(=O)c3ccccc32)cc1C	100	72	i	54	76[fluorescence artefact?]
O=C(O)c1cc(-c2ccc(/C=C3/SC(=S)N(Cc4ccccc4)C3=O)o2)ccc1Cl	85	101	i	i	100
Cn1c2ccccc2n2c(=O)c(=O)n(CC(=O)c3ccc(Cl)cc3)nc12	i	i	i	i	i
CN(C)c1ncc(/C=C2/C(=O)NC(=S)N(C3CCCCC3)C2=O)cn1	61.0	i	i	i	i
Cc1ccc(C2NC(c3ccc(C)cc3)C(C)C(=O)C2C)cc1 (centres undefined)	i	i	nt	i	i
Cc1ccc(S(=O)(=O)NNC(=O)c2cc(C)cs2)cc1	i	i	nt	i	i
C#CCn1c(=NC(=O)c2cc(Cl)sc2Cl)sc2cc(S(N)(=O)=O)ccc21	i	i	i	i	76
Cc1cc(C)nc(SCCC(=O)Nc2ccccc2)n1	i	i	i	88.0	i
COc1cc(CNCCCN2CCOCC2)ccc1OCC(=O)NC(C)(C)C	i	i	i	i	i
COc1ccc(C(OC(=O)c2c(C)noc2C)C(=O)NC2CCCC2)cc1 (centres undefined)	i	i	i	i	81.9
O=C(OCC(=O)N1CCCCCC1)c1ccc(S(=O)(=O)N2CCOCC2)cc1	i	i	i	i	i
O=C(O)C1CC=CCC1C(=O)NCc1cn2ccccc2n1 (centres undefined)	i	i	i	i	i
CCOc1ccc(OCc2ccc(C(=O)Nc3cccnc3)o2)cc1	i	i	i	i	i
